Data on 18 molecules can be found in PubChem BioAssay (NCI).

SMILES strings stand for the structures. The panel holds about 79,000 compounds, 15% with a hit somewhere; the sample as a whole holds those more often. Unmarked numbers belong to inactive results. No stated cut-off is given here; in the data, active means growth inhibition above about 70%; inactive means the rest.

This assay in a line: NCI Yeast Anticancer Drug Screen. Data for the rad50 strain (AID 155).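 Further: 0% = growth of vehicle-only cultures of the same strain.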 To be noted: S. cerevisiae rad50 strain growth inhibition; at 5.0 µM (retest, dose inferred, filed as 0.5); active compounds read high. The procedure, abridged:
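Inhibition values express reduced yeast growth in compound-treated cultures relative to vehicle-treated controls.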
Take `CCc1ccc(/C(C)=N/NC(N)=S)cc1`: the growth inhibition was -4%.

For the molecule `CC(C)/C=C1\CCOC1=O`, the growth inhibition is 0%.

As for `COc1c(C(=O)/C(=N/Nc2ccccc2)C(C)=O)c(O)c(OC)c2occc12`, the growth inhibition was -2%.

As to `COc1ccc(CC/C(=N/O)c2ccccc2)cc1`, the growth inhibition was 0%.

For `CCOC(=O)C1(C#N)C(c2ccccc2)C1(C#N)C#N` (stereo not drawn), the growth inhibition is 18%.

For the molecule `COc1ccc(OC)c(/C=C/NC=O)c1`, the growth inhibition was -10%.

Regarding `CC(=O)Oc1ccc(-c2ccc(Br)cc2)cc1`, the growth inhibition is -1%.

With `COC(=O)/C(C#N)=C/c1cc(OC)c(O)cc1Br`, the growth inhibition was 46%.

With `CCC(C1SC(=S)NC1=O)C1SC(=S)NC1=O` (stereo not drawn), the growth inhibition was 3%.

With `CCC(C)c1ccc(O)c(C(C)c2ccccc2)c1` (stereo not drawn), the growth inhibition is 44%.

For `C/C(=N\NC(=S)N1CCN(c2ccccc2)CC1)c1nccs1`, the growth inhibition is 28%.

With `COc1ccc2c(C(=O)c3ccccc3)c3[n+](cc2c1OC)CCc1cc2c(cc1-3)OCO2`, the growth inhibition is -1%.

With `Cc1cccc(C[N+](C)(C)CCCO)c1C`, the growth inhibition is 1%.

Regarding `c1ccc(N=C2SC3=NCCN3C2=Nc2ccccc2)cc1`, the growth inhibition was 43%.

As for `Cc1ccc(SCc2ccccc2Cl)nn1`, the growth inhibition was -2%.

In the case of `CCCc1cc(=O)oc2c3c(c4c(c12)OC(C)(C)CC4)O[C@H](C)[C@H](C)C3=O`, the growth inhibition was -7%.

`CC1(C)COC(c2cccc(C(O)c3ccc(Cl)cc3)c2)=N1` (stereo not drawn): the growth inhibition was 40%.

On to `CCOC(=O)c1cc(NC(=O)c2cc(NC(=O)c3cc(NC(=O)c4c(-c5ccccc5)noc4C)cn3C)cn2C)cn1C`, for which the growth inhibition was 3%.
